The text below walks through data of the OligoGym collection.
Further: reference of the scale not given here.

The first test addresses KIAA0101. Briefly: pooled miR-30 sensor sort-seq; sequence = guide strand. Conditions: shRNA.
In turn, TTACATTCTAGAATACCAGGGT gave a sensor-assay potency score (higher = more potent) of 1.19.

In turn, TTTGCTTTTCCTAAGCCACTGC displayed a sensor-assay potency score (higher = more potent) of 0.846.

In turn, TTCATCATTTGTGTGATCAGGT came in with a sensor-assay potency score (higher = more potent) of 1.01.

The sequence TTATTTTCAGCTTTCCTCGATG showed a sensor-assay potency score (higher = more potent) of -0.0942.

Turning to TTCCTTTTTGCCACTTGGGAGT, the sensor-assay potency score (higher = more potent) was -1.06.

The sequence TTCTTTTTCATCATTTGTGTGA displayed a sensor-assay potency score (higher = more potent) of -0.441.

Sequence TTCCTAAGCCACTGCTTCCTGC displayed a sensor-assay potency score (higher = more potent) of -1.25.

In the case of TTCAGGAATCTGATTCTCTTTT, the sensor-assay potency score (higher = more potent) was -0.732.

Regarding ATTTGTGTGATCAGGTTGCAAA, the sensor-assay potency score (higher = more potent) is -1.36.

In turn, TTTTTCAGAATCTTTAGGGGAC yielded a sensor-assay potency score (higher = more potent) of 0.436.

The next test has as its target KIAA0319. The test is described as above. As to conditions: shRNA.
TTCAGCAGCTTTGAGAACCTTG came in with a sensor-assay potency score (higher = more potent) of -0.33.

Sequence TTATAATTAGGTTATCTCCAGC came in with a sensor-assay potency score (higher = more potent) of -0.767.

With TTATGGTGTGATTTGGTCCTGC, the sensor-assay potency score (higher = more potent) was 0.156.

The sequence TAAAACACAATCACGGTGCTGA gave a sensor-assay potency score (higher = more potent) of 1.15.

The sequence TTCACCTTGGTAGTCTGTGGGG gave a sensor-assay potency score (higher = more potent) of -0.629.

In the case of TACATAAAACACAATCACGGTG, the sensor-assay potency score (higher = more potent) was -0.47.

For the sequence AAATGTATAATCTCCTTCCTGC, the sensor-assay potency score (higher = more potent) is 0.3.

In the case of TTCTCTTCTATGAAGGGCCCGT, the sensor-assay potency score (higher = more potent) is -0.659.

TTTCACTAGAAACAGTGACTTT displayed a sensor-assay potency score (higher = more potent) of -0.974.

Turning to TTTATTTCTATTAACAAGCATC, the sensor-assay potency score (higher = more potent) is -1.13.

In the case of TAAGAGTTTGCTTGTGTCCTTG, the sensor-assay potency score (higher = more potent) is 0.184.

In turn, TTCACTAGAAACAGTGACTTTG had a sensor-assay potency score (higher = more potent) of -0.766.

The next test has as its target KIAA0368. Described as above. As to conditions: shRNA.
For TATTCTGTAATTGTTCATCTGT, the sensor-assay potency score (higher = more potent) was found to be 0.659.

TTTTCTTGCTCTGTCGCCCGGA: the sensor-assay potency score (higher = more potent) is 0.627.

Regarding TTTATTTAAAATCACATCCAAC, the sensor-assay potency score (higher = more potent) is -1.25.

Sequence TTGTATTTGACATTCTCTTTGC registered a sensor-assay potency score (higher = more potent) of -0.267.

TTTTGTAGTCTTTATAAGCTGT gave a sensor-assay potency score (higher = more potent) of -0.31.

On to TTAACTTGACTCTTGTACTGAC, for which the sensor-assay potency score (higher = more potent) stood at 0.576.

With TTGAATTTGTATTTGTACCAAA, the sensor-assay potency score (higher = more potent) was -0.672.

The sequence TTTAACTTGACTCTTGTACTGA came in with a sensor-assay potency score (higher = more potent) of 0.641.

In turn, TTCTGAATCACACTGTTCCGAT came in with a sensor-assay potency score (higher = more potent) of -0.203.

Regarding TTTGATGCAACATCTTGGCTAA, the sensor-assay potency score (higher = more potent) was 0.354.

With TTGAATAGCAAGTCGAGTCTCA, the sensor-assay potency score (higher = more potent) came to 0.314.

TTCTGTAGCACTCTGAATGAGT returned a sensor-assay potency score (higher = more potent) of -0.327.

Another test deals with KIAA0564. The description is as above. As to conditions: shRNA.
TTGAATATAACAACTTAAGTTG came in with a sensor-assay potency score (higher = more potent) of -0.73.

TAGAACATCCAGCACAGTCAGG returned a sensor-assay potency score (higher = more potent) of -1.28.

In the case of TTAACCTTTGCAATACAGCAAG, the sensor-assay potency score (higher = more potent) was -0.99.

Turning to TAGTCTTTGCTTATTGTCCTTG, the sensor-assay potency score (higher = more potent) is -0.514.

TAAACATATATCTTTAACCATG gave a sensor-assay potency score (higher = more potent) of -1.59.
